The source of these data is PubChem BioAssay.

The source made the active and inactive calls. Unless noted, how the calls were made is not given here.

The subject of test [1] is Wnt5a (protein binding on small-molecule microarray). The experiment in a line: Wnt5a binders on small-molecule microarray, primary screen, biophysical, 635/667 nm fluorescence (AID 1142).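 Further: fluorescence read at 667 nm with signal to noise per printed feature.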 The conditions noted are these: 635 nm fluorescence, higher = more signal.
A short description of test [2]: cell viability in Huh7 cells, primary screen, cytotoxicity control for HCV replication inhibitor project, CellTiter-Glo luminescence, basal, 48 h (AID 1143).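 Further: Huh7 hepatoma cells carrying a hepatitis C replication reporter with no stimulus; test concentration not given here.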 Conditions: Huh7 HCV replicon, higher = more signal, called active from +8 up or from −8 down.
Test [3] can be described thus: P. aeruginosa biofilm formation inhibitors, primary screen, PAO1 strain, BacTiter-Glo luminescence, LB-PBS (AID 1144). Conditions: 12 h, higher = more signal.
A short description of test [4]: CREB reporter modulators without forskolin, primary screen, cell-based, PC12, CRE-LacZ reporter, unstimulated (AID 1145). The conditions noted are these: no forskolin, luminescence, 4.5 h, higher = more signal, called active from +8 up or from −8 down.
Test [5] is described as follows: CREB reporter modulators under forskolin, primary screen, cell-based, PC12, CRE-LacZ reporter, forskolin-stimulated (AID 1146).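 Further: PC12 cells with 6xCRE LacZ reporter stimulated by forskolin 10 µM; beta-galactosidase reporter signal reflecting CREB driven transcription.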 The conditions noted are these: luminescence, 4.5 h, higher = more signal, called active from +8 up or from −8 down.
For test [6], the target named is Streptavidin (Streptomyces avidinii) (UniProt P22629). The experiment in a line: streptavidin binders on small-molecule microarray, primary screen, artefact control for SMM compound annotation, biophysical, 635/667 nm fluorescence (AID 1147).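 Further: signal reflects streptavidin binding to arrayed compounds as a control protein.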 Conditions: streptavidin binding, higher = more signal.
Chain of Streptavidin (Streptomyces avidinii) (P22629 whole entry, looked up): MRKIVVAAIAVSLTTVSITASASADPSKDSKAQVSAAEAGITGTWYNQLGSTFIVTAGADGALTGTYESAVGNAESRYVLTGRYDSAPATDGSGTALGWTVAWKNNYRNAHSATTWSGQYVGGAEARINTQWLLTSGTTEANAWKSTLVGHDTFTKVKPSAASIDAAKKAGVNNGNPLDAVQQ
Test [7] in a line: small-molecule binders of probe aInhba, primary screen, biochemical, small-molecule microarray, 635/667 nm fluorescence (AID 1148).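 Further: score merges 667nm spot fluorescence with signal-to-noise for antibody binding to printed compounds.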 Conditions: higher = more signal.
Test [8] concerns the target Torsin-1A (Homo sapiens) (UniProt O14656). The experiment in a line: torsin A binders from cell lysate, primary screen, small-molecule microarray, wild-type, 635/667 nm (AID 1149). Conditions: COS7 hTOR1A-WT lysate, 635 nm fluorescence, higher = more signal.
Test [9] has the same target. The experiment in a line: small-molecule binders of mutant TOR1A in lysate, primary screen, cell lysate, small-molecule microarray, COS7 lysate, 635/667 nm fluorescence (AID 1150).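 Further: score pools 667 nm emission and signal to noise measuring lysate protein binding.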 The conditions noted are these: COS7 hTOR1A mutant lysate, 635 nm fluorescence, higher = more signal.
Test [10] deals with Sonic hedgehog protein (Shh). The test can be described thus: small-molecule binders of Shh protein, primary screen, biochemical, small-molecule microarray, 635/667 nm fluorescence (AID 1151).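 Further: Shh protein binding to compounds spotted on small-molecule microarray slides; score combines spot fluorescence intensity with signal-to-noise across triplicate slides.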 Conditions: small-molecule microarray binding, 635 nm fluorescence; higher = more signal.
Test [11] is described as follows: E. coli DRC41 culture turbidity changes, primary screen, E. coli filamentation inducer project, strain DRC41, OD650, 48 h (AID 1152).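 Further: E. coli MC1000 strain DRC41 lacking acrAB efflux pump and sulA.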 The conditions noted are these: E. coli DRC41 (acrAB sulA), higher = more signal, called active from +8 up or from −8 down.
The nature of test [12]: small-molecule binders of probe aLefty1, primary screen, biochemical, small-molecule microarray, 635/667 nm fluorescence (AID 1153).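 Further: score merges spot fluorescence with signal-to-noise ratio from the scanned slide images.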 Conditions: higher = more signal.
Test [13] is described as follows: PSAC antagonists in infected red cells, primary screen, cell-based, P. falciparum Indochina, OD700, 1 h (AID 1154). The conditions noted are these: P. falciparum Indochina infected RBC osmotic lysis, higher = more signal, called active from +8 up or from −8 down.
A short description of test [14]: PSAC antagonists in infected red cells, primary screen, cell-based, P. falciparum Indochina, OD700, 2 h (AID 1155).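 Further: lysis reports solute entry through the parasite surface anion channel PSAC; channel blockers reduce lysis of infected cells.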 Conditions: P. falciparum Indochina infected erythrocytes, osmotic lysis OD700; higher = more signal, called active from +8 up or from −8 down.
Test [15] can be described thus: osmotic lysis modulators in infected erythrocytes, primary screen, PSAC antagonist project, cell-based, P. falciparum Indochina, OD700, 3 h (AID 1156). Conditions: higher = more signal, called active from +8 up or from −8 down.
A short description of test [16]: PSAC antagonists in infected red cells, primary screen, cell-based, P. falciparum Indochina, OD700, 18 h (AID 1157). Conditions: P. falciparum Indochina infected erythrocytes, osmotic lysis OD700, 18 h; higher = more signal, called active from +8 up or from −8 down.
Test [17] can be described thus: modulators of S6 phosphorylation in cells, primary screen, cell-based, A549, cytoblot, luminescence, serum-stimulated (AID 1158).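 Further: serum-stimulated A549 lung adenocarcinoma cells; signal is phosphorylated S6 detected by cytoblot immunostaining with HRP secondary.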 Conditions: A549 phospho-S6 cytoblot, 5 h, higher = more signal.
For test [18], the target named is NADPH oxidase 2 (Homo sapiens) (UniProt P04839). The test can be described thus: NOX2-dependent H2O2 signal modulators, primary screen, NOX inhibitor project, cell-based, HEK293-NOX2, PMA-stimulated, Amplex Red fluorescence (AID 1159). Further: test concentration not given here. The conditions noted are these: 45 min, higher = more signal, called active from +8 up or from −8 down.
Chain of NADPH oxidase 2 (Homo sapiens) (P04839 whole entry, looked up): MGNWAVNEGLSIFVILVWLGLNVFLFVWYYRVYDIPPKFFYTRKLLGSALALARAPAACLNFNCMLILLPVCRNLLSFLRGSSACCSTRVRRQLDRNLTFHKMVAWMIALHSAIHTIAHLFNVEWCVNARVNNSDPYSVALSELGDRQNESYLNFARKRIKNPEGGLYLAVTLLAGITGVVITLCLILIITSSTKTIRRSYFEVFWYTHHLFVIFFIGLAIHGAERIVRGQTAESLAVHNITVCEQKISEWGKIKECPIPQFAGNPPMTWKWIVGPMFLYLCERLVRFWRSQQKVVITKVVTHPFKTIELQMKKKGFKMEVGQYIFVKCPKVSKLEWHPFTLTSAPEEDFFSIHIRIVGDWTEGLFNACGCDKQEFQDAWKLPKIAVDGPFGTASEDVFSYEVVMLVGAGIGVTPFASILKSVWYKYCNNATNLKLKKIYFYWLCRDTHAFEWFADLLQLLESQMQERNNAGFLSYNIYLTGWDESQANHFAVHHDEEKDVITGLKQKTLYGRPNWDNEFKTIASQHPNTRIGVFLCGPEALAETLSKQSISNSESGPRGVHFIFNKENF
In test [19] the target is NADPH oxidase 4 (Homo sapiens) (UniProt Q9NPH5). The test can be described thus: NOX4-dependent H2O2 signal modulators, primary screen, NOX inhibitor project, cell-based, HEK293-NOX4, tetracycline-induced, Amplex Red fluorescence (AID 1160). The conditions noted are these: 45 min, higher = more signal, called active from +8 up or from −8 down.
Chain of NADPH oxidase 4 (Homo sapiens) (Q9NPH5 whole entry, looked up): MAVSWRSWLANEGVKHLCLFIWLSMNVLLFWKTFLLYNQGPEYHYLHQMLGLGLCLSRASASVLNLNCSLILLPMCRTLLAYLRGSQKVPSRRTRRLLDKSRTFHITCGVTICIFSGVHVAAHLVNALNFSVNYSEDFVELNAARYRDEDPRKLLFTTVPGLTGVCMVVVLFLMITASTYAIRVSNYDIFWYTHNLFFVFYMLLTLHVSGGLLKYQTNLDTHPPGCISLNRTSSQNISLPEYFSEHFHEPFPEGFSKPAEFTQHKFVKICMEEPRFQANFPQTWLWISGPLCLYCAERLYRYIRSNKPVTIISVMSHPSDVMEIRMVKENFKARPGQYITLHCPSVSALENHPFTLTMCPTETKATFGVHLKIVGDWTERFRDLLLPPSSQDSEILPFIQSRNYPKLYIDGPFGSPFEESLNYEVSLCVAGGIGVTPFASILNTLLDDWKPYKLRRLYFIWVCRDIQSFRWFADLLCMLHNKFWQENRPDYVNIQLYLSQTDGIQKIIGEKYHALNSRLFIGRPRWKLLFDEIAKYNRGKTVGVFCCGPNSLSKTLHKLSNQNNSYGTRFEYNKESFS
The target of test [20] is NADPH oxidase 5 (Homo sapiens) (UniProt Q96PH1). The test can be described thus: NOX5-dependent H2O2 signal modulators, primary screen, NOX inhibitor project, cell-based, HEK293-NOX5, Amplex Red fluorescence (AID 1161). The conditions noted are these: HEK293-NOX5, ionomycin, 45 min, higher = more signal.
Chain of NADPH oxidase 5 (Homo sapiens) (Q96PH1 whole entry, looked up): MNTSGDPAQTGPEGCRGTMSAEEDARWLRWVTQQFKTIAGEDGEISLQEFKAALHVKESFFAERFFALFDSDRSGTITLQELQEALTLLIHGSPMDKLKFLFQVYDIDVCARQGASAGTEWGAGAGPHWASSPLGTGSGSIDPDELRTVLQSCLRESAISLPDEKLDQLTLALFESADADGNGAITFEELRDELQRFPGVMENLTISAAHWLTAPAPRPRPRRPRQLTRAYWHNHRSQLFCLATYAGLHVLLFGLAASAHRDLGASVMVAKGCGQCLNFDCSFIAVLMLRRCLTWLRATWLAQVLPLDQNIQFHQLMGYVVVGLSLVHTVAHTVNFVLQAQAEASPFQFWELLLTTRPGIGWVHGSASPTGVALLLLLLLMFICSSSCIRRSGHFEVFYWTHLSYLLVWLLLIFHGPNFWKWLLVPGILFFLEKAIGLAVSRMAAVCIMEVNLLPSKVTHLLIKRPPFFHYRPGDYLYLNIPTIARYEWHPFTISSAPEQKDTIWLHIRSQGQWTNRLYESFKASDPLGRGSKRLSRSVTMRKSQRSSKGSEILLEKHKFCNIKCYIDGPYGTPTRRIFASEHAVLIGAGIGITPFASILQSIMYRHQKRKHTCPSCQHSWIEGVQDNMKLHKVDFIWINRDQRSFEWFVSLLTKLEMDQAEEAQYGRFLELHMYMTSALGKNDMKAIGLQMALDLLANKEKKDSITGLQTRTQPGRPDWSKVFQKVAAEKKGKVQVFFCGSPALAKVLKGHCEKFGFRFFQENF

Chain of Torsin-1A (Homo sapiens) (O14656 whole entry, looked up): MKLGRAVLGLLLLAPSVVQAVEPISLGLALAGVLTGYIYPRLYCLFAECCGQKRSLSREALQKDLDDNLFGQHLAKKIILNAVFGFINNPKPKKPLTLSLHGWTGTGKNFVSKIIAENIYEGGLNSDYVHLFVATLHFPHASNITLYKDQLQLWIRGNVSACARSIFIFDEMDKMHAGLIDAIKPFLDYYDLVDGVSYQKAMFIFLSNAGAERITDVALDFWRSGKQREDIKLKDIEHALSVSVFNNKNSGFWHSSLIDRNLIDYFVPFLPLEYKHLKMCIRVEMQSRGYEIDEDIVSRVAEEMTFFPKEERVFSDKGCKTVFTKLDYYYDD

In the case of `CN(C)c1ccc(C(O)C2C=CC3C(=O)NC(=O)C3N2Nc2ccccn2)cc1` (stereo not given), the composite z-score was 0.0094 in test [1]; 0.0863 in test [6]; -0.152 in test [7]; 1.05 with Torsin-1A (Homo sapiens) [8]; 0.927 with Torsin-1A (Homo sapiens) [9]; 0.862 in [10]. The molecule also returned a composite z-score in [12] of 0.201. The z-score is 1 (inactive) in [2]; 0.161 (inactive) in test [3]; -1.49 (inactive) in test [4]; 0.337 (inactive) in test [5]; -1.5 (inactive) in test [11]; 0.85 (inactive) in test [13]. Besides, the z-score is 0.123 (inactive) in test [14]; -0.693 (inactive) in test [15]; 0.408 (inactive) in [16]; -0.888 in test [17]; -2.21 (inactive) in test [18]; -4.43 (inactive) in [19]. For the same molecule, the z-score in test [20] was -4.16.
Regarding `COc1ccc(CCNC(=O)[C@@]2(Cc3ccccc3I)c3ccccc3C(=O)N(C3CCCCC3)[C@H]2c2ccc(CO)cc2)cc1`, the composite z-score is -0.372 in test [1]; 0.623 in [6]; 0.0198 in [7]; -0.57 with Torsin-1A (Homo sapiens) [8]; -0.0979 with Torsin-1A (Homo sapiens) [9]; -0.193 in test [10]. The composite z-score in test [12] was -0.104. Also, the z-score was -6.39 (inactive) in test [2]; -1.43 (inactive) in [3]; -0.0243 (inactive) in [4]; -1.06 (inactive) in test [5]; 0.535 (inactive) in test [11]; 3.52 (inactive) in test [13]. Moreover, the z-score in test [14] is 0.502 (inactive); in test [15] it was 1.27 (inactive); in [16] it was -0.31 (inactive); in [17], 3.35; in test [18], 0.189 (inactive); in test [19] it was -1.09 (inactive). Moreover, the z-score in test [20] was -2.19.
As for `COc1cccc(C)c1NC(=O)O[C@H]1[C@H](OC(=O)Nc2ccc3c(c2)OCO3)[C@@H](OC(=O)Nc2ccc3c(c2)OCO3)[C@@H](OC)O[C@@H]1CO`, the composite z-score in test [1] stood at 0.648; in test [6] it was 1.3; in [7], 0.0319; in the test with Torsin-1A (Homo sapiens) [8], 1.11; with Torsin-1A (Homo sapiens) [9], 1.19; in [10] it was 1.54. Also, the composite z-score in [12] is -0.165. The z-score in [2] was -1.19 (inactive); in test [3] it was 0.0488 (inactive); in test [4] it was 1.45 (inactive); in [5], -0.424 (inactive); in test [11] it was 0.132 (inactive); in test [13] it was 5.81 (inactive). For the same molecule, the z-score was 1.26 (inactive) in test [14]; 0.579 (inactive) in [15]; 0.349 (inactive) in [16]; -0.227 in [17]; -1.21 (inactive) in [18]; -0.747 (inactive) in test [19]. In test [20], the z-score was -1.67.
Consider `O=C1NC(=O)C2C1C=CC(C(O)c1ccco1)N2Nc1ccc(Cl)cc1Cl` (stereo not given), for which the composite z-score in [1] is -0.118; in [6], 0.531; in test [7], -0.0986; with Torsin-1A (Homo sapiens) [8], 0.148; with Torsin-1A (Homo sapiens) [9] it was 0.672; in [10] it was 0.576. Moreover, the composite z-score in test [12] was -0.0984. Moreover, the z-score in [2] was -0.483 (inactive); in test [3], -0.315 (inactive); in test [4] it was 0.0501 (inactive); in test [5] it was 0.815 (inactive); in test [11], -2.27 (inactive); in test [13] it was 5.52 (inactive). Further, the z-score in test [14] was 1.31 (inactive); in test [15], 0.331 (inactive); in test [16] it was 1.2 (inactive); in [17], -0.992; in test [18] it was -0.767 (inactive); in [19], -5.58 (inactive). Besides, the z-score in test [20] was -4.22.
For `CCOC(=O)C[C@H]1[C@H](OC(=O)c2cc3ccccc3oc2=O)[C@@H](NC(=O)c2ccc3ccccc3n2)c2cc(OCCCO)ccc2N1C(=O)Cc1ccc(OC)cc1`, the composite z-score in test [1] was 0.155; in test [6] it was 0.386; in test [7], -0.0136; with Torsin-1A (Homo sapiens) [8] it was -0.262; with Torsin-1A (Homo sapiens) [9], -0.0557; in test [10] it was 1.56. The same molecule showed a composite z-score in test [12] of 0.0774. Also, the z-score in [2] is -0.593 (inactive); in [3] it was -1.05 (inactive); in test [4] it was -1.23 (inactive); in test [5], -0.74 (inactive); in test [11], 0.116 (inactive); in [13], 8.66 (active). Besides, the z-score in test [14] was 1.33 (inactive); in test [15] it was 0.635 (inactive); in test [16], 0.745 (inactive); in test [17], -0.0026; in test [18] it was 1.01 (inactive); in test [19] it was 1 (inactive). This molecule came in with a z-score in test [20] of 1.53.
